# Assay results as given in PubChem BioAssay AID485294 (National Center for Advancing Translational Sciences (NCATS), 2010).
# Screen size: about 370,000 compounds; about 150 (0.041%) were called active. About 14% were inconclusive and are not listed. The call rests on the fitted dose curve; in most records, active means well fitted inhibition curve with a large enough effect; inconclusive means small, poorly fitted or top-dose-only effect; inactive means flat fitted curve, though single readings scatter. This excerpt belongs to a sample that is enriched for actives.
# Biological target: Beta-lactamase (Escherichia coli (strain K12)) (UniProt P00811)
# Sequence (P00811 whole entry, looked up): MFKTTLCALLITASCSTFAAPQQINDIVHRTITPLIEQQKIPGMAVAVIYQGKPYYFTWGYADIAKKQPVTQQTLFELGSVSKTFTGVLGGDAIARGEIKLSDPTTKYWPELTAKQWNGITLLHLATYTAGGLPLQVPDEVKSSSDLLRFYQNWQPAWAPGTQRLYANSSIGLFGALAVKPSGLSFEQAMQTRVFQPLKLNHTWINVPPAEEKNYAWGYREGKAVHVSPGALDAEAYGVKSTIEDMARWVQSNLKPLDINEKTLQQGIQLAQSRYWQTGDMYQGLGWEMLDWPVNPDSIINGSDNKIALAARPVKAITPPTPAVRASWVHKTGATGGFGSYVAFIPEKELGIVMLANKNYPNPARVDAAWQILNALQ
# Assay: qHTS Inhibitors of AmpC Beta-Lactamase (assay with detergent); further: nearly all actives have a fitted effect of over 25% in size;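 on activity change, negative = inhibition: 0% = no-compound wells and -100% = no-enzyme wells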
# Settings: AmpC hydrolysis of nitrocefin, absorbance 480 nm, 0.01% Triton; series mostly up to 114 µM; activity change, negative = inhibition: at the top concentration
# Method: NIH Molecular Libraries Probe Production Network [MLPCN] NIH Chemical Genomics Center [NCGC] Assay Provider: Professor Brian Shoichet, UCSF Assay Overview: This aggregation profiling approach exploits the sensitivity of aggregate formation to detergent. Inhibition of b-lactamase is measured in the presence and absence of 0.01% Triton X-100. This particular assay had the prescence of 0.01% Triton X-100. See Pubchem assay "Promiscuous and Specific Inhibitors of AmpC Beta-Lactamase (assay without detergent)" for related screen. Compounds that inhibit only in the absence of detergent are considered likely promiscuous aggregators. A screen of 1,030 compounds was performed in Brian Shoichet's lab in 96-well format. AmpC activity was measured by following the absorbance at 480 nm. Nitrocefin is a chromogenic substrate: while nitrocefin is yellow (lmax 390 nm), the product of its hydrolysis is red (lmax 486 nm, 17,000 M-1). AmpC beta lactamase was provided by Shoichet Lab, UCSF.
# Buffer: 20 mM phosphate buffer, pH 7.0 Triton X-100: No Detergent screen: 0.0001%, Detergent screen: 0.01%. Reagents/Controls: Buffer in columns 3 and 4 as negative control (no enzyme). 5.3 nM AmpC in columns 1, 2, 5-48. Titration of UCSF compound 9 control (from 10 mM, then 1:2) pin-transferred to column 2. Column 1 is neutral (100% activity). Assay Steps: Six uL of reagents were dispensed to 1536-well Greiner black clear bottom plates. Compounds and controls (23 nL) were transferred via Kalypsys PinTool. The plates were incubated for 15 min at room temperature, and then 2 uL of 800 uM solution of nitrocefin was added to start the reaction. The plates were immediately transferred to and read every 20 seconds for 4 min on ViewLux (Perkin-Elmer) High-throughput CCD imager using 480 nm absorbance protocol. During dispense, reagent bottles were kept submerged into 4 deg C water bath. Keywords: NIH Roadmap, MLSCN, MLI, MLSMR, qHTS, NCGC, AmpC Beta-Lactamase, Aggregation
# Potency means the concentration at half of the fitted maximal effect.
Structure (SMILES),"activity change, negative = inhibition",Potency
CCC1=Nc2cc(C(=O)NCCCOC(C)C)ccc2Sc2ccc(C)cc21,-0.0613% (inactive),–
O=C1OC(NC(=O)c2ccccc2)C(N2CCOCC2)=C1Cl (configuration not stated),-0.396% (inactive),–
O=C(Nc1ccc(O)c(-c2nc3ccccc3o2)c1)c1ccc(-c2cccc(Cl)c2)o1,15.3% (inactive),–
O=S(=O)(c1ccc2nc(NCc3ccccc3Cl)ccc2c1)N1CCCCC1,-1.11% (inactive),–
CCn1c(CN2CCC(C)CC2)nc2cc(NC(=O)c3ccccc3[N+](=O)[O-])ccc21,22.8% (inactive),–
CCOC(=O)c1ccc(NC(=O)C2CCN(S(=O)(=O)c3ccc4c(c3)CCCC(=O)N4)CC2)cc1,-0.957% (inactive),–
Cc1csc2nc(COC(=O)c3ccccc3NC(=O)c3ccccc3Cl)cc(=O)n12,-0.932% (inactive),–
CCOc1ccc(C(=O)/C=C/c2cn(CC(O)CN3CCCCCC3)c3ccccc23)cc1 (configuration not stated),16.8% (inactive),–
Cc1c(C(=O)N2CCCC2)oc2c1-c1nn(CC(=O)NCc3ccc(OC(C)C)cc3)cc1CC2,-0.874% (inactive),–
Cc1c(NC(=O)Nc2ccc(F)c(Cl)c2)c(=O)n(-c2ccccc2)n1C,10.1% (inactive),–
COc1ccc(/C=C/c2nc(C#N)c(NCc3ccc(F)cc3)o2)cc1OC,-1.11% (inactive),–
CCOc1cc(C(=O)NCCc2csc3nc(-c4ccc(C)cc4)nn23)cc(OCC)c1OCC,11.5% (inactive),–
Cc1ccc(S(=O)(=O)c2c(Nc3cccc(Cl)c3)sc(C(=O)c3ccc4c(c3)OCO4)c2N)cc1,28.1% (inactive),–
CSc1ccccc1-c1nnc(NC(=O)c2ccc3c(c2)OCCO3)o1,5.64% (inactive),–
CCOc1cccc(NC(=O)CSc2ncc(-c3ccc(Cl)cc3)[nH]2)c1,14.7% (inactive),–
CCN(C(=O)c1sc2cc(OC)ccc2c1Cl)c1ccccc1,1.06% (inactive),–
CCOC(=O)c1ccc(NC(=O)CSc2nc3c([nH]c4ccccc43)c(=O)n2C)cc1,2.22% (inactive),–
COc1ccc(OC)c(NC(=O)Cn2c(=O)n(Cc3ccccc3)c(=O)c3ccccc32)c1,5.51% (inactive),–
CCc1ccc(NC(=O)c2cnc3c(-c4ccccc4)c(C)nn3c2C)cc1,6.28% (inactive),–
O=C(CC(NCc1cccnc1)C(=O)O)Nc1ccc(O)cc1 (configuration not stated),18.5% (inactive),–
O=C(/C=C/c1ccccc1)Nc1cc(-c2nc3cc(Cl)ccc3o2)ccc1Cl,-2.1% (inactive),–
CCN(CC)S(=O)(=O)c1ccc2c(c1)N(CC(=O)NCC(C)c1ccccc1)C(=O)CO2 (configuration not stated),18.7% (inactive),–
CCc1cccc(C)c1Nc1c(-c2ccc(N(C)C)cc2)nc2ncccn12,7.08% (inactive),–
COc1cc2nc(SCc3ccc(F)cc3)n3nc(CCn4c(C)nc5ccccc54)nc3c2cc1OC,3.25% (inactive),–

Structure (SMILES),"activity change, negative = inhibition",Potency
Nc1ccc(Nc2cc(O)c3ncccc3c2)cc1,-4.05% (inactive),–
COc1ccc2c(c1)c(=O)c(C(=O)c1ccccc1)cn2CC(=O)Nc1ccc2c(c1)OCCO2,-6.8% (inactive),–
Cc1ccc(NC(=O)c2cc3cc(C)ccc3n2C)cc1,-3.66% (inactive),–
Cc1ccc2cccc(NC(=O)c3ccc(OC(C)C)cc3)c2n1,-6.92% (inactive),–
CCc1ccc(N2C(=O)CN(S(=O)(=O)CC)CC2(C)C(=O)NC2CCCCC2)cc1 (configuration not stated),-6.84% (inactive),–
Cn1c(C(=O)Nc2cccc(C(F)(F)F)c2)cc2c(=O)n3ccccc3nc21,-1.95% (inactive),–
CCCn1c(=N)c(C(=O)NCc2ccccc2)cc2c(=O)n3cccc(C)c3nc21,6.68% (inactive),–
COc1ccc(OCCCn2c(C3CC(=O)N(c4ccc(F)cc4)C3)nc3ccccc32)cc1 (configuration not stated),20.7% (inactive),–
COC(=O)c1c(NC(=O)c2cc(=O)c3c(C)cc(C)cc3o2)sc2c1CCCC2,10.8% (inactive),–
CC(C)C(=O)NC(=S)Nc1ccccc1F,-9.56% (inactive),–
Cc1ccc2c(=O)c(C(=O)c3ccc(Cl)cc3)cn(CC(=O)NC3CCCCC3)c2n1,18.9% (inactive),–
CCC(=O)Nc1ccc2nc(SCC(=O)N3CCc4ccccc43)sc2c1,17% (inactive),–
CC(=O)N1CCCc2cc(S(=O)(=O)Nc3ccc(Cl)cc3F)ccc21,-0.767% (inactive),–
O=C1OC(OC(=O)c2ccccc2Br)C(N2CCOCC2)=C1Cl (configuration not stated),–,10 µM (active)
CCOC(=O)c1c(C)oc2nc(C)nc(N3CCN(c4ccc(OC)cc4)CC3)c12,13.8% (inactive),–
O=C(CN1C(=O)COc2ccc(S(=O)(=O)N3CCCCCC3)cc21)N1CCN(c2cccc(C(F)(F)F)c2)CC1,3.1% (inactive),–
CCCCN(CC)CCCNC(=O)Cn1ncc2c([nH]c3ccc(C)cc32)c1=O,2.61% (inactive),–
O=C(Nc1ccc(Br)cc1)c1ccc(Br)c(S(=O)(=O)NCc2ccccc2)c1,-1.49% (inactive),–
Cc1cccc(NC(=O)Cn2c(C(F)(F)F)nc3ccccc32)c1C,5.01% (inactive),–
CN1C(=O)/C(=N/OC(=O)c2ccccc2Br)c2ccccc21,–,35.5 µM (active)
CC1CCCN(Cc2c(O)ccc3c(=O)c(Oc4ccc(C(C)(C)C)cc4)c(C(F)(F)F)oc23)C1 (configuration not stated),-1.79% (inactive),–
Cc1ccc(S(=O)(=O)N2CCc3cc(C(=O)Nc4ccc(Cl)cc4C)ccc32)cc1,18.7% (inactive),–
Cc1cccc(N2CCN(C(=O)c3oc(=O)c4ccccc4c3-c3ccccc3)CC2)c1C,-1.7% (inactive),–
